Laboratory results taken from PubChem BioAssay (Tox21).
Results filed as inconclusive are left out. A number with no mark means an inactive call. The source made the active and inactive calls. The call rests on the fitted dose curve; in most records, active means well fitted inhibition curve with a large enough effect in the repeat runs; inconclusive means weak or mixed curves; inactive means no such curve, though single readings can be large or run the other way.

What follows are molecules tested against Cytochrome P450 2D6 (Homo sapiens) (UniProt P10635) (assay: Cytochrome P450 Family 2 Subfamily D Member 6 (CYP2D6) small molecule antagonists: luciferase reporter qHTS assay (AID 1671196; further: nearly all actives have a fitted effect of over 50% in size)). Settings: P450-Glo CYP2D6 enzyme assay, luciferin luminescence, 1 h; series mostly up to 115 µM; activity change, negative = inhibition: at the top concentration.
Source text: U.S. Tox21 Program National Center for Advancing Translational Sciences [NCATS] U.S. Environmental Protection Agency [EPA] National Institutes of Environmental Health Sciences [NIEHS] National Toxicology Program [NTP] U.S. Food and Drug Administration [FDA] Tox21 Assay Overview: Cytochrome P450 (CYP) enzymes are membrane-bound hemeproteins that play a key role in metabolism of drugs and xenobiotics. Evaluation of the effect of chemicals on CYP isozymes is useful to minimize the adverse drug reactions and toxicities in drug development process. Tox21 chemicals were tested for their effect on CYP enzyme activities by using P450-Glo (TM) screening systems (Promega Corporation, Madison, WI). These systems provide a luminescent method containing proluciferin substrates and are converted to luciferin products by CYP isozymes. The luciferin products formed are detected with a luciferin detection reagent, and the amount of light produced is proportional to CYP activity. P450-Glo (TM) CYP2D6 screening system (Catalog. No. V9890) was used to detect the compounds that interfere in CYP2D6 activity.
Tox21 Assay Protocol Summary: Two ul of enzyme-substrate mix was dispensed into medium binding white/solid 1536-well plates (Greiner Bio-One North America Inc., Monroe, NC) using a BioRaptr Flying Reagent Dispenser (FRD, Beckman Coulter, Brea, CA). […] The assay plates were incubated at room temperature for 10 min. Then 2 ul of NADPH regeneration solution was added to each well of the assay plates using an FRD and incubated at room temperature for 1 h. The reaction was stopped by adding 4 ul of detection reagent using an FRD and after 20 min incubation at room temperature the luminescence signal was measured using a ViewLux plate reader (Perkin Elmer, Shelton, CT). Data were expressed as relative luminescence units.
On the % scale 0 is the no-effect control and ±100 the full control effect; potency means the concentration at half of the fitted maximal effect.

Cytochrome P450 2D6 (Homo sapiens), sequence (P10635 whole entry, looked up): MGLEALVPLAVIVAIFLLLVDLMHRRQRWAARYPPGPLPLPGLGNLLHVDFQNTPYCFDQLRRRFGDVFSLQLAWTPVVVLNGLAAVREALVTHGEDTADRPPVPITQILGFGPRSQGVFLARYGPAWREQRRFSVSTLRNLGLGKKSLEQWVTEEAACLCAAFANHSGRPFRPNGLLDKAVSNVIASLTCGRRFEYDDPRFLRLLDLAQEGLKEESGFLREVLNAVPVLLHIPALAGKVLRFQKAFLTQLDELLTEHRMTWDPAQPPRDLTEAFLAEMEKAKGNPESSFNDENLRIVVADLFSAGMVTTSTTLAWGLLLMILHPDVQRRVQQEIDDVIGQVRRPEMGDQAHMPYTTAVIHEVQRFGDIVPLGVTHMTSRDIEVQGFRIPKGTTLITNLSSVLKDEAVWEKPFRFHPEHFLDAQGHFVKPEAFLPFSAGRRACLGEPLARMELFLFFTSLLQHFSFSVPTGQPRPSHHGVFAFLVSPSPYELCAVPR

Structure (SMILES) | Potency | activity change, negative = inhibition
O=C(Nc1ccccc1)c1ccccc1I | 35.6 µM (active) | 
COc1cc(C[C@@H](C)N)c(OC)cc1C | 47.9 µM (active) | 
CCCSP(=O)(OCC)Oc1ccc(Br)cc1Cl (stereo not given) | 15.4 µM (active) | 
O=C(O)c1ccc2[nH]cc(CCCCN3CC=C(c4ccccc4)CC3)c2c1 | 12.3 µM (active) | 
CN1C[C@@H](NS(=O)(=O)N(C)C)C[C@@H]2c3cccc4c3c(cn4C)C[C@H]21 |  | -99.1% [at 53 µM]
CCOP(=S)(Oc1cnc(C(C)(C)C)nc1)OC(C)C (stereo not given) | 35.6 µM (active) | 
CCC1(c2ccccc2)C(=O)N=C(O)NC1=O (stereo not given) |  | -0.832%
CC(=O)CC(c1ccc(Cl)cc1)c1c(O)c2ccccc2oc1=O (stereo not given) |  | -15.8%
O=NN1CCCCC1 |  | -10.6%
O=[N+]([O-])c1ccc2c3c(cccc13)CC2 |  | -21.4%
CN(C)CCc1ccc(O)cc1 |  | -8.28% [at 53 µM]
O=C(CCN1CC1)OCC(CO)(COC(=O)CCN1CC1)COC(=O)CCN1CC1 |  | -0.974%
O=C1OC(=O)C2C1C1(Cl)C(Cl)=C(Cl)C2(Cl)C1(Cl)Cl (stereo not given) |  | -10.3%
CCOC(=O)N(C)C(=O)CSP(=S)(OCC)OCC | 28.3 µM (active) | 
ClC(Br)Br |  | -25.3%
OCCSCSCCO |  | 1.27%
NC1=NC(=O)C(c2ccccc2)O1 (stereo not given) |  | 0.403% [at 53 µM]
CCS(=O)(=O)CCSP(=O)(OC)OC |  | -25%
CC(=O)C(Cl)Cl |  | -0.809%
CCCCOC(=O)c1ccccc1N |  | -14.7%

Structure (SMILES) | Potency | activity change, negative = inhibition
CN1CCC(N(Cc2ccccc2)c2ccccc2)CC1 | 0.309 µM (active) | 
CCC(=O)C(CCN(C)C)(c1ccccc1)c1ccccc1 | 5.49 µM (active) | 
ClC(Cl)Br |  | 0.401%
CN1C(=S)CN=C(c2ccccc2)c2cc(Cl)ccc21 |  | -15.9% [at 53 µM]
CCOP(=O)(N=C1SCCS1)OCC |  | -22.5%
CN1CCN(C(=O)O[C@H]2c3nccnc3C(=O)N2c2ccc(Cl)cn2)CC1 |  | -20% [at 53 µM]
O=[N+]([O-])c1cc(Cl)c(Cl)c(Cl)c1 |  | -20%
Nc1cnn(-c2ccccc2)c(=O)c1Cl |  | 3.6%
CC1(C)C(=O)NC(=O)NC1=O |  | -21.8%
O=C(O)c1cccc(Cl)c1 |  | -15.1%
CCCCOC(=O)c1ccccc1C(=O)O |  | -11.4%
COC(=O)COc1ccc(Cl)cc1Cl |  | -17.3%
Cc1cnc[nH]1 | 34.2 µM (active) | 
CCC#N |  | -4.14%
N#CCBr |  | -19.1%
COc1cccc2c1cc([N+](=O)[O-])c1c(C(=O)O)cc3c(c12)OCO3 |  | -25%
CSc1ccc(C(=O)C(C)(C)N2CCOCC2)cc1 | 2.52 µM (active) | 
C1CCC(C2CCCCC2)CC1 |  | -19.6%
COP(=S)(OC)Oc1c(Cl)cc(C)cc1Cl |  | -21%
CC(C)CC(N(C)C)C1(c2ccc(Cl)cc2)CCC1 (stereo not given) | 4.36 µM (active) | 
